Assay outcomes as filed in PubChem BioAssay.
The list is not random: actives were taken first. Their share in the collection is about 2.3%.
PP5 primary: blocks human protein phosphatase 5 activity; P53041; purified PP5c, OMFP substrate fluorescence; inhibition, % at 6.7 µM; hit rate 0.18% among 320,000; AID 1987;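 active means inhibition above the campaign's mean inhibition across all tested compounds plus 3 SD, cut at about 9.5% in these data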;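 further: 0% = DMSO only and 100% = 100 µM cantharidin control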
MsrA inhibitor: bovine MsrA inhibition. purified bovine MsrA, absorbance read-out. hit rate 0.75% among 360,000. inhibition, % at 15.5 µM; in the data active means inhibition above about 4.5%;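 further: 0% = vehicle wells with enzyme and 100% = reference inhibitor wells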
MsrA act: bovine methionine sulfoxide reductase A activation; purified bovine MsrA, absorbance read-out; activation, % at 10.6 µM; hit rate 0.3% among 360,000; in the data active means activation above about 7.5%;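 further: 0% = vehicle and 100% = reference activator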
EBNA-1 inhibitor: blocks EBNA-1 binding to DNA | EBNA-1 DNA binding, fluorescence polarization | inhibition, % at 14.8 µM | hit rate 0.34% among 300,000; in the data active means inhibition above about 28%
ZTA DNA inh: counter-screen for EBNA-1 inhibitors: inhibitors of Epstein-Barr virus ZTA; P03206; ZTA-DNA binding, fluorescence polarization; inhibition, % at 11 µM; hit rate 0.15% among 320,000; AID 2234; in the data active means inhibition above about 33%
PP1 inh: PP1-alpha (human) inhibition in PP5 counter-screen; P62136; purified PP1alpha, OMFP fluorescence; inhibition, % at 6.7 µM; hit rate 0.9% among 320,000; AID 2235;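 active means inhibition above the mean inhibition of all tested compounds plus 3 SD, computed separately for each screening campaign, cut at about 15% in these data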
Target sequence (P62136 whole entry, looked up): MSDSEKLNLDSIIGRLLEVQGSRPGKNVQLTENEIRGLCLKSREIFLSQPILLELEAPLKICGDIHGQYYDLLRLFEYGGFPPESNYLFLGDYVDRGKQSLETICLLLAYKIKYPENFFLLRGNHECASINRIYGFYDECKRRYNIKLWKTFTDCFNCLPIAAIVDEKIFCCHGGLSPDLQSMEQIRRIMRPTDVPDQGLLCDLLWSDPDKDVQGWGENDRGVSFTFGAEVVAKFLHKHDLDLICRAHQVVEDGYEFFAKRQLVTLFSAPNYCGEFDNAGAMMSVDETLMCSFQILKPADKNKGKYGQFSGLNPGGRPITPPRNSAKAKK
* hit, by the source's call; . = not tested or not shown.

SMILES	PP5 primary	MsrA inhibitor	MsrA act	EBNA-1 inhibitor	ZTA DNA inh	PP1 inh
COc1cc2c(cc1NC(=O)CSc1nccn1C)oc1ccccc12	1	1	-2	-11	8	-1
O=C1CCCC(O)=C1C=Nc1ccc(O)cc1	2	4.6*	-4	-7	0	-2
COc1cc(/C=C2\SC(=O)N(c3ccc(Cl)cc3)C2=O)cc([N+](=O)[O-])c1O	.	7.1*	-5	.	.	.
CC(C)NC(=O)NC(=O)CN1c2cccc3cccc(c23)S1(=O)=O	-1	1	-1	5	10	0
C[C@H]1C(C(=O)N(C)C2CCCCC2)=Cc2c(n(-c3ccc(F)cc3)c(=O)n2CCCOc2ccccc2)C=C1c1ccccc1	.	1	.	.	.	.
COc1ccccc1N1CCN(C(=O)/C=C/c2c(Cl)nc3ccccn23)CC1	5	4.6*	-14	5	13	-6
Cc1cc(C)c(S(=O)(=O)NCc2cn3c(C)csc3n2)cc1C	-2	0	-8	11	14	0
CC1Cc2ccccc2N1C(=O)COC(=O)c1cc(Br)ccc1O (stereo unspecified)	-2	-1	-4	-5	-3	0
Cc1cc2c(C)nc(N/N=C/c3ccc(F)cc3)nc2o1	0	4	-4	8	15	-5
Cc1ccc(S(=O)(=O)N2CCN(c3nc(C(C)C)c4c(c3C#N)CC(C)(C)OC4)CC2)cc1	-2	0	-6	88*	70*	-2
CC(=O)c1cccc(Nc2nc(-c3cccc([N+](=O)[O-])c3)cs2)c1	1	1	-4	5	-7	16*
COc1cccc(C2=Nc3cccc4cccc(c34)N2)c1	4	1	-3	-11	-7	17*
COc1ccc(/C=C/c2nc3ccccc3n2C)cc1	1	5.5*	-14	8	16	-8
CCCn1c(=S)[nH]c2cc(C(=O)N3CCN(c4ccccc4)CC3)ccc2c1=O	.	1	-2	.	.	.
COCCCNC(=O)[C@@H](Cc1ccccc1)NC(=O)CC[C@H]1O[C@@H](n2ccc(=O)[nH]c2=O)[C@H](O)[C@@H]1O	.	1	-9	.	.	.
N[C@@H](Cc1cc(I)c(Oc2cc(I)c(O)c(I)c2)c(I)c1)C(=O)O	1	.	.	11	15	16*
CC(C)c1cc(C(C)C)c(S(=O)(=O)N2c3ccccc3[C@@]3(Br)C[C@H]4C(=O)N[C@@H](Cc5ccccc5)C(=O)N4[C@@H]23)c(C(C)C)c1	4	.	.	7	24	16*
CCOc1cc(CNCC2CCCO2)cc(Br)c1OCC(N)=O (stereo unspecified)	2	0	-1	-1	-9	17*
CC12CCC(c3c(C(=O)O)nn(-c4ccc(F)cc4)c31)C2(C)C (stereo unspecified)	1	-1	-2	-17	9	15*
COc1cccc(N2CC(C(=O)Nc3nnc(SCC(=O)c4ccccc4)s3)CC2=O)c1 (stereo unspecified)	-1	0	2	20	-5	10
CCCCCCCNC(=O)C1(CC2CC(c3ccc(Cl)cc3)=NO2)CCN(C(=O)C2(C)CC2)CC1 (stereo unspecified)	4	.	8.5*	0	8	7
O=c1[nH]n2c(=O)c3c([nH]c2c1N=Nc1cccc(Cl)c1)CCC3	3	2	-8	-4	1	17*
Cc1cc(Nc2cccc(Cl)c2)nc(NCc2ccccc2)n1	7	-1	-11	-12	-6	16*
Cc1ccc(C)n1-c1ccc(N(C)C)cc1	3	0	-5	109*	180*	-13
COc1ccc2c(c1)C(=NNc1ccc(C(=O)O)cc1)c1cc(OC)ccc1-2	3	0	-2	21	12	16*
O=C(Nc1ccc(-c2noc(COc3ccccc3Cl)n2)cc1)c1ccco1	2	0	-8	-7	-1	0
CCN(CC)C(=O)[C@H]1C[C@H](CC(=O)NCCCOC)C(=O)N2CCc3c([nH]c4cc(CCC(=O)N(C)C)ccc34)[C@]12C	.	1	-2	.	.	.
COc1cc2c(cc1NC(=O)CSc1ccccc1)oc1ccccc12	2	1	-5	7	33*	9
Cc1c(C(=O)N2CCCC2)sc(NC(=O)c2ccccc2)c1C#N	2	4.6*	-3	-9	11	-7
CCOc1cccc(C(=O)Nc2ccc(N3CCCC3)cc2)c1	4	1	-5	-2	7	16*
